Measurements taken from PubChem BioAssay AID492998 (Southern Research Specialized Biocontainment Screening …, 2010).
Among all 2,300 compounds or so, about 550 (24%) were called active. No rule for the calls is given here. A selection follows. Entries that show only a call come without a potency. Potency and affinity values are given separately.

Assay: Vero E6 cell cytotoxicity, dose response, cytotoxicity control for non-replicating M. tuberculosis project, secondary assay (AID 492998)
Conditions: series mostly up to 20 µM

Row | SMILES | outcome
1 | Cc1ccc(C(=O)O/N=C(\N)c2cccc([N+](=O)[O-])c2)cc1 | inactive
2 | O=C(OCCCOC(=O)c1ccc([N+](=O)[O-])o1)c1ccc([N+](=O)[O-])o1 | inactive
3 | CCOC(=O)C1CCN(CCCSc2ccc(Cl)cc2)CC1 | inactive
4 | Cc1ccc(NC(=O)C2=C(c3ccccc3)S(=O)(=O)CCS2(=O)=O)cc1 | inactive
5 | C/C(=N\NC(=O)COc1ccc(C)cc1Br)c1cc([N+](=O)[O-])cs1 | inactive
6 | C/C(=N\NC(=O)c1cc([N+](=O)[O-])cc([N+](=O)[O-])c1)c1ccco1 | inactive
7 | O=C(CCN1CCC(c2ccccc2)C1)c1ccccc1 (stereo not drawn) | inactive
8 | COC(=O)COc1ccc2c(-c3cccc([N+](=O)[O-])c3)cc(=O)oc2c1 | inactive
9 | CCOC(=O)c1c(NC(=O)COC(=O)c2ccccn2)sc2c1CCC2 | inactive
10 | COc1ccc(-c2nnn(CC(=O)OC3CCCCC3)n2)cc1OC | inactive
11 | COc1ccc2c(c1)sc(=N)n2C | inactive
12 | CCOC(=O)C(C)Oc1cc(Cl)c(C=O)cc1OC (stereo not drawn) | inactive
13 | CC1=NN(c2ccccc2)C(=O)C1C(=O)c1ccccc1 (stereo not drawn) | inactive
14 | O=C(OCc1nc2ccccc2s1)c1ccc(Br)o1 | inactive
15 | COc1ccc(N=Cc2nc(-c3ccccc3)oc2OC(C)=O)cc1 | inactive
16 | Cc1ccc(NC(=O)COC(=O)C(NS(=O)(=O)c2ccc(Cl)cc2)C(C)O)cc1C (stereo not drawn) | inactive
17 | O=C(Nc1nnc(-c2ccc(Br)cc2)o1)c1ccco1 | inactive
18 | O=C(Nc1nnc(-c2ccc(Br)cc2)o1)C1=COCCO1 | inactive
19 | O=C(Nc1nnc(-c2cc(Cl)ccc2Cl)o1)C1=COCCO1 | inactive
20 | Cc1ccc(-c2nnc(Cc3ccc([N+](=O)[O-])cc3)o2)cc1 | inactive
21 | O=C(Nc1nnc(-c2ccccc2Cl)o1)c1ccco1 | inactive
22 | C/C(CC(=O)Nc1ccc(C)c(Cl)c1)=N\NC(=O)c1ccco1 | inactive
23 | Cc1ccc(C)c(-c2nnc(NC(=O)COc3ccccc3)o2)c1 | inactive
24 | CCc1nnc(NC(=O)CN2CCN(c3ccccc3F)CC2)s1 | inactive
25 | CC(C)[C@H]1CN=C2N(C[C@H](C)NC(=O)CCC3CCCCC3)[C@H](Cc3ccc(O)cc3)CN21 | inactive

Row | SMILES | outcome
26 | COc1ccc(C2=Nc3ccccc3OC2)cc1 | inactive
27 | O=C(OCC#CCSc1nnc(-c2ccccc2)o1)c1ccco1 | inactive
28 | Cc1ccnc(NC(=O)COc2ccc3c(c2)CCC3)c1 | inactive
29 | COCCCNC(=O)COC(=O)c1ccc(-c2nc3ccccc3s2)s1 | inactive
30 | COc1ccc(C(C)=O)cc1COC(=O)c1ccc2ccccc2n1 | inactive
31 | CC1Cc2ccccc2N1C(=O)COC(=O)c1ccc(Cl)nc1 (stereo not drawn) | inactive
32 | Cn1c(=O)c2c(=O)cc(NNC(=O)CC#N)[nH]c2n(C)c1=O | inactive
33 | COC(=O)COc1ccc(S(=O)(=O)NCc2ccc3c(c2)OCO3)cc1 | inactive
34 | COc1ccc(NCC(=O)N2CCCC2)cc1Cl | inactive
35 | CC1CCc2c(sc3nc(CSc4ncn[nH]4)[nH]c(=O)c23)C1 (stereo not drawn) | inactive
36 | CCOC(=O)COc1ccc2c(=O)c(-c3ccccc3)coc2c1 | inactive
37 | C=CCN1C(=O)C2(NNc3ccccc3O2)c2ccccc21 (stereo not drawn) | inactive
38 | Cc1ccc2c(c1)C(=O)C(=O)N2CCCOc1ccccc1 | inactive
39 | O=C(c1ccccc1)n1c(=O)c(F)cn(COCCBr)c1=O | inactive
40 | Cc1cc(C)cc(NC(=O)CCc2ccc(C)o2)c1 | inactive
41 | CCc1ccc(N=CC2=C(O)CC(c3ccco3)CC2=O)cc1 (stereo not drawn) | inactive
42 | C/C(=N/NC(=O)c1ccco1)c1ccc(Br)s1 | inactive
43 | Cc1ccc(/C=C2\SC(=S)N(C3CCS(=O)(=O)C3)C2=O)o1 (stereo not drawn) | inactive
44 | COC(=O)c1ccc(CO/N=C/c2ccc(OC)cc2)o1 | inactive
45 | CCOC(=O)COc1ccc(C(=O)NC2CCCCC2)cc1 | inactive
46 | N/C(=N\OC(=O)c1cccc(Br)c1)c1ccc([N+](=O)[O-])cc1 | inactive
47 | O=c1c2cc(Cl)ccc2nc(-c2ccccc2Cl)n1O | inactive
48 | O=[N+]([O-])c1ccc2nc(SCc3cn4cc(Cl)ccc4n3)[nH]c2c1 | inactive
49 | Cc1nc2ccc(Cl)cc2nc(C)/c1=N\O | inactive
50 | O=C(Oc1cccc([N+](=O)[O-])c1)c1ccc2c(=O)n3c(nc2c1)CCC3 | inactive

Row | SMILES | outcome
51 | O=c1c2c([N+](=O)[O-])cc([N+](=O)[O-])cc2sn1-c1ccc(Br)cc1 | inactive
52 | CCOC(=O)c1cn(Cc2cccc(Cl)c2)nn1 | inactive
53 | O=C(O)c1ccccc1C(=O)NNc1ccc(Cl)cc1 | inactive
54 | CCCCCC1CC(CC(=O)NC(=S)Nc2ccc([N+](=O)[O-])cc2)C(=O)O1 (stereo not drawn) | inactive
55 | Cc1c(Cl)cccc1NC(=O)C1COc2ccccc2O1 (stereo not drawn) | inactive
56 | CCOC(=O)NC(=O)COC(=O)CCCSc1nc2ccccc2s1 | inactive
57 | Cn1ccsc1=NC(=O)c1ccccc1F | inactive
58 | CCc1ccc(C(=O)NC2CCCCC2)s1 | inactive
59 | Cc1ccc(Sc2ccc(C=C3C(=O)N(C)C(=O)N(C)C3=O)o2)cc1 | inactive
60 | Cc1cc(C(=O)NNc2cc(Cl)ccc2Cl)no1 | inactive
61 | CC(C)(C)OC(=O)NCCC(=O)Oc1ccc2ccc(=O)oc2c1 | inactive
62 | COC(=O)[C@@H](NC(=O)c1cc(COc2cncc(Cl)c2)on1)c1ccccc1 | inactive
63 | Cc1ccc(NC(=O)CN(C)CC(=O)Nc2ccc(F)c(Cl)c2)cc1 | inactive
64 | CCOC(=O)COc1cc([N+](=O)[O-])cc2cccnc12 | inactive
65 | O=[N+]([O-])c1cnc(Nc2ccc(Cl)cn2)c([N+](=O)[O-])c1 | inactive
66 | O=C1c2cccc3cc([N+](=O)[O-])cc(c23)C(=O)N1c1ccccc1O | inactive
67 | NCCNc1ccc([N+](=O)[O-])c2cccnc12 | inactive
68 | Fc1ccc(N2CCN(Cc3nnc(-c4ccccc4)o3)CC2)cc1 | inactive
69 | Cc1occc1-c1nnc(-c2cc([N+](=O)[O-])cc([N+](=O)[O-])c2)o1 | inactive
70 | S=C(Nc1ccc2c(c1)OCO2)Nc1ccc2c(c1)OCO2 | inactive
71 | CCOC(=O)c1cc(-c2csc(COc3ccccc3)n2)on1 | inactive
72 | CC(=O)N1CCC(=NNC(=O)c2cccs2)CC1 | inactive
73 | NC1CCN(c2c(F)cc3c(=O)c(C(=O)O)cn(C4CC4)c3c2Cl)C1 (stereo not drawn) | inactive
